Entries with a potency or affinity are not part of this list.
These compounds were tested against CAAX prenyl protease 2 (Homo sapiens) (UniProt Q9Y256) (assay: human Rce1 protease inhibitors, dose response, biochemical, yeast membranes, quenched-peptide fluorescence, cherry-pick (AID 588849)). Details: yeast membrane fractions expressing human Rce1, quenched-peptide fluorescence, 4 h; series mostly up to 10 µM; activity change, negative = inhibition: at the top concentration; call rule not given here.
Sequence of CAAX prenyl protease 2 (Homo sapiens) (Q9Y256 whole entry, looked up): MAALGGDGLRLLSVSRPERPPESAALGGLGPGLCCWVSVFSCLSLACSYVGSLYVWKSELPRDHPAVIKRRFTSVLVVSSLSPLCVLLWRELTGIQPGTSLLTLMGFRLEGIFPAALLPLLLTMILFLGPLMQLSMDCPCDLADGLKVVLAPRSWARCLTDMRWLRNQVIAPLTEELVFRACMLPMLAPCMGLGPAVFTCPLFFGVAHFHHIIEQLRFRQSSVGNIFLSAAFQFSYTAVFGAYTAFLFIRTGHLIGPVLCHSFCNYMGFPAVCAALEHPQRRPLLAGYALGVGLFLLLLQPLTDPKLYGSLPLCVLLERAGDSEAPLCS

Activity change, negative = inhibition, inactive:
CCCCCCCCCCOC(=O)Cn1c(COc2ccc(C)cc2)[n+](C)c2ccccc21 -18.4%, NC(=NCCCCCCN=C(N)/N=C(\N)Nc1ccc(Cl)cc1)/N=C(\N)Nc1ccc(Cl)cc1 4.17%, COC(C/C=C/C(=O)[C@H](C)OCc1ccccc1)OC -4.27%, CN1CCN(Cc2c(C(=O)N/N=C/c3cccc(Br)c3)nnn2-c2nonc2N)CC1 -30.2%, CN1CCN(C(=S)NC(=O)c2ccccc2Cl)CC1 0.21%, Cc1ccc(S(=O)(=O)c2cn(C)c3cc(N4CCOCC4)c(F)cc3c2=O)cc1 -6.82%, Cc1nn(CCC(=O)O)c2nc(-c3cccnc3)cc(C(F)(F)F)c12 -20.6%, O=C(COc1ncnc2cc([N+](=O)[O-])ccc12)NC(=O)NC1CCCCC1 0.658%, COc1cc2c(cc1OC)C(C)N(C(=O)c1cc3c(=O)oc4ccc(C)cc4c3s1)CC2 (stereo not drawn) 14.6%, O=C(c1cnc(Cl)c(Cl)c1)N1CCC(Cc2ccccc2)CC1 1.23%, O=S(=O)(CC(CN1CCOCC1)N1CCOCC1)c1ccccc1 (stereo not drawn) 7.37%, CCn1cc(C(=O)NCCO)c(=O)c2cc(F)c(N3CCN(C)CC3)cc21 7.34%, CC(C)CNC(=O)COc1cccc(C(=O)NCc2ccccc2)c1 10.1%, Cc1ccc(NC(=O)CCc2ccc(S(=O)(=O)NC3CCCCC3)cc2)cc1 4.69%, COC(C/C=C/[C@H](O)[C@H](C)OCc1ccccc1)OC 2.01%, CCCCNC(=O)c1cc2c(=O)n3cccc(C)c3nc2n(Cc2ccccc2)c1=N -1.87%, CCN(CC)CCCNC(=O)CCc1c(C)n(CC)c2cc(-c3ccccc3OC)nn2c1=O -17.2%, COc1cc(-c2nc3ccccn3c2/N=C/c2cc(OC)c(OC)c(OC)c2)ccc1O -9.61% [at 3.5 µM], COc1ccc(C)cc1NC(=O)CN1C(=O)COc2ccc(S(=O)(=O)N3CCOCC3)cc21 -18.6%, O=C(NCCc1cccnc1)c1cc(COc2ccc(F)cc2Cl)on1 15.2%, CCn1cc(/C=C(\NC(=O)c2ccccc2Cl)C(=O)N2CCOCC2)c2ccccc21 -3.13%, O=C(O)c1ccc2cccc(Cl)c2c1O -8.94%, Cc1ccc(SCc2c(C(=O)N/N=C/c3ccccc3)nnn2-c2nonc2N)cc1 -19.6%, CCN(CC)CCCNc1cc(C)nc2cc(-c3cccs3)nn12 -17.1%, COc1cccc2c(=O)c(C(=O)O)c[nH]c12 -1.31%, Nc1nnnn1/N=C/c1cccc(OCc2ccccc2Cl)c1 19.6% [at 3.5 µM], COc1cc2cc(C(=O)O)[nH]c2c(OC)c1OC -9%, Cc1ccc(C(=O)c2c3ccccc3[n+]([O-])n2CCO)cc1 -8.71%, c1ccc(Nc2cccc(Nc3ccccc3)n2)cc1 46.8%, CCCC(=O)N1CCN(c2ccc(NC(=O)c3cc4ccccc4o3)cc2Cl)CC1 -12%, CCOC(=O)c1nnn2c1nc(N1CCOCC1)c1ccccc12 5.58%, COc1ccccc1N1CCN(c2ncc(C(=O)N3CCN(c4cccc(Cl)c4)CC3)c3ccccc23)CC1 16%, COc1ccc(-n2nc(C(=O)NCC(=O)N3CCC(C)CC3)c3ccccc3c2=O)cc1 -6.65%, CC1=NN(c2ccccc2)C(=O)/C1=C\c1ccc(Br)s1 -15.8%, O=C(NCCc1c[nH]c2ccccc12)OCCSS(=O)(=O)O 1.36%, COc1ccccc1/C=C/C=N/NC(=O)CN1CCN(S(=O)(=O)c2ccc(C)cc2)CC1 -15.5%, O=C1NC(c2ccc(Br)cc2)Nc2ccccc21 (stereo not drawn) 7.42%, Cc1cccc(N2C(=O)c3cccc4c(N5CCCCC5)c([N+](=O)[O-])cc(c34)C2=O)c1C 7.91%

Reference: PubChem BioAssay AID588849 (Broad Institute, 2011)
